Experimental data taken from PubChem BioAssay (NCI).
This is part of a sample that, as a whole, favours compounds with a hit. Of some 83,000 tested, about 20% had one in any assay.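 Each cell line was grown in a 96-well plate and treated with one concentration of compound for 48 hours. Values below 10 were considered active.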 Values without a mark were called inactive.

The molecules below were run on MDA-MB-468 breast (assay: NCI-60 one-dose screen, 48 h (100 = growth as untreated, 0 = no growth, -100 = all killed)). Details: 10 µM unless noted.

| Structure (SMILES) | growth [%] |
| --- | --- |
| c1ccc(-c2[nH]c3ccccc3c2-c2ccccc2)cc1 | 84.1 |
| CCCCCCCCCCCCCCCCCBr | 99.8 |
| Nc1nc(NC2CC2)cc(-c2cccc(Cl)c2Cl)n1 | 30.8 |
| CC(C)(CCCN=C(N)Nc1ccc(Cl)cc1)c1ccc(F)cc1 | 16.1 |
